# Many of the other results were omitted from the sample, so the strongest signals are more common in it than they were.
# Columns and labels:
# Experiment in all cases: glycan array binding signal (z-score within array); higher = stronger binding
# Settings in all cases: glycan notation: IUPAC condensed, linker removed
# [1] = biological target: Fuc(a1-2)Gal(b1-3)[Fuc(a1-4)]GlcNAc(b1-2)Man(a1-3)[Fuc(a1-2)Gal(b1-3)[Fuc(a1-4)]GlcNAc(b1-2)Man(a1-6)]Man(b1-4)GlcNAc(b1-4)[Fuc(a1-6)]GlcNAc(b1-4)[Fuc(a1-6)]GlcNAc
# Summary of the method: (§1)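 From the Consortium for Functional Glycomics database, 3228 arrays were curated, keeping only those whose protein sequence was available. Binding is given as a within-array Z-score averaged across arrays sharing a protein sequence and across linkers. Negative Z-scores can be read as non-binding.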
# Fuc(a1-2)Gal6S(b1-4)Glc = biological target: Fuc(a1-2)Gal6S(b1-4)Glc
# Summary of the method: as §1
# [2] = biological target: Fuc(a1-2)[Gal(a1-3)]Gal(b1-3)GlcNAc(b1-2)Man(a1-3)[Fuc(a1-2)[Gal(a1-3)]Gal(b1-3)GlcNAc(b1-2)Man(a1-6)]Man(b1-4)GlcNAc(b1-4)[Fuc(a1-6)]GlcNAc
# Summary of the method: as §1
# [3] = biological target: Fuc(a1-2)[Gal(a1-3)]Gal(b1-3)GlcNAc(b1-6)GalNAc
# Summary of the method: as §1
# [4] = biological target: Fuc(a1-2)[Gal(a1-3)]Gal(b1-4)GlcNAc(b1-2)Man(a1-3)[Fuc(a1-2)[Gal(a1-3)]Gal(b1-4)GlcNAc(b1-2)Man(a1-6)]Man(b1-4)GlcNAc(b1-4)[Fuc(a1-6)]GlcNAc
# Summary of the method: as §1
# [5] = biological target: Fuc(a1-2)[Gal(a1-3)]Gal(b1-4)GlcNAc(b1-3)[Fuc(a1-2)[Gal(a1-3)]Gal(b1-4)GlcNAc(b1-6)]GalNAc
# Summary of the method: as §1
# [6] = biological target: Fuc(a1-2)[Gal(a1-3)]Gal(b1-4)GlcNAc(b1-6)GalNAc
# Summary of the method: as §1
# [7] = biological target: Fuc(a1-2)[Gal(a1-4)]Gal(b1-4)GlcNAc
# Summary of the method: as §1
# [8] = biological target: Fuc(a1-2)[GalNAc(a1-3)]Gal(b1-3)GalNAc(a1-3)[Fuc(a1-2)]Gal(b1-4)GlcNAc
# Summary of the method: as §1
# [9] = biological target: Fuc(a1-2)[GalNAc(a1-3)]Gal(b1-3)GlcNAc(b1-2)Man(a1-3)[Fuc(a1-2)[GalNAc(a1-3)]Gal(b1-3)GlcNAc(b1-2)Man(a1-6)]Man(b1-4)GlcNAc(b1-4)[Fuc(a1-6)]GlcNAc
# Summary of the method: as §1
# [10] = biological target: Fuc(a1-3)[Gal(b1-4)]GlcNAc(b1-3)Gal(b1-4)[Fuc(a1-3)]GlcNAc
# Summary of the method: as §1
# [11] = biological target: Fuc(a1-3)[Gal(b1-4)]GlcNAc(b1-3)Gal(b1-4)[Fuc(a1-3)]GlcNAc(b1-3)Gal(b1-4)[Fuc(a1-3)]GlcNAc
# Summary of the method: as §1
# [12] = biological target: Gal(b1-3)GalNAc(a1-3)[Fuc(a1-2)]Gal(b1-4)Glc
# Summary of the method: as §1
# [13] = biological target: Gal(b1-3)GlcNAc(b1-2)Man(a1-3)[Gal(b1-3)GlcNAc(b1-2)Man(a1-6)]Man(b1-4)GlcNAc(b1-4)[Fuc(a1-6)]GlcNAc
# Summary of the method: as §1
# [14] = biological target: Gal(b1-3)GlcNAc(b1-2)Man(a1-3)[GlcNAc(b1-4)][Gal(b1-3)GlcNAc(b1-2)Man(a1-6)]Man(b1-4)GlcNAc(b1-4)GlcNAc
# Summary of the method: as §1
# [15] = biological target: Gal(b1-3)GlcNAc(b1-2)[Gal(b1-3)GlcNAc(b1-6)]Man(a1-6)[Gal(b1-3)GlcNAc(b1-2)Man(a1-3)]Man(b1-4)GlcNAc(b1-4)GlcNAc
# Summary of the method: as §1
# [16] = biological target: Gal(b1-3)GlcNAc(b1-3)Gal(b1-4)GlcNAc(b1-3)Gal(b1-4)GlcNAc(b1-2)[Gal(b1-3)GlcNAc(b1-3)Gal(b1-4)GlcNAc(b1-3)Gal(b1-4)GlcNAc(b1-6)]Man(a1-6)[Gal(b1-3)GlcNAc(b1-3)Gal(b1-4)GlcNAc(b1-3)Gal(b1-4)GlcNAc(b1-2)Man(a1-3)]Man(b1-4)GlcNAc(b1-4)[Fuc(a1-6)]GlcNAc
# Summary of the method: as §1
# Gal(b1-4)Glc = biological target: Gal(b1-4)Glc
# Summary of the method: as §1
# [17] = biological target: Gal(b1-4)GlcNAc(b1-2)Man(a1-3)Man(b1-4)GlcNAc(b1-4)GlcNAc
# Summary of the method: as §1
# [18] = biological target: Gal(b1-4)GlcNAc(b1-2)Man(a1-3)[Gal(b1-4)GlcNAc(b1-2)Man(a1-6)][GlcNAc(b1-4)]Man(b1-4)GlcNAc(b1-4)[Fuc(a1-6)]GlcNAc
# Summary of the method: as §1
# [19] = biological target: Gal(b1-4)GlcNAc(b1-3)Gal(b1-3)GlcNAc
# Summary of the method: as §1
# [20] = biological target: Gal(b1-4)GlcNAc(b1-3)Gal(b1-4)GlcNAc(b1-2)[Gal(b1-4)GlcNAc(b1-3)Gal(b1-4)GlcNAc(b1-6)]Man(a1-6)[Gal(b1-4)GlcNAc(b1-3)Gal(b1-4)GlcNAc(b1-2)Man(a1-3)]Man(b1-4)GlcNAc(b1-4)GlcNAc
# Summary of the method: as §1
# [21] = biological target: Gal(b1-4)GlcNAc(b1-3)Gal(b1-4)GlcNAc(b1-3)Gal(b1-4)GlcNAc(b1-3)Gal(b1-4)GlcNAc(b1-3)Gal(b1-4)GlcNAc(b1-2)[Gal(b1-4)GlcNAc(b1-3)Gal(b1-4)GlcNAc(b1-3)Gal(b1-4)GlcNAc(b1-3)Gal(b1-4)GlcNAc(b1-3)Gal(b1-4)GlcNAc(b1-6)]Man(a1-6)[Gal(b1-4)GlcNAc(b1-3)Gal(b1-4)GlcNAc(b1-3)Gal(b1-4)GlcNAc(b1-3)Gal(b1-4)GlcNAc(b1-3)Gal(b1-4)GlcNAc(b1-2)Man(a1-3)]Man(b1-4)GlcNAc(b1-4)[Fuc(a1-6)]GlcNAc
# Summary of the method: as §1
# [22] = biological target: Gal(b1-4)GlcNAc(b1-3)GalNAc
# Summary of the method: as §1
# Gal3S4S(b1-4)GlcNAc = biological target: Gal3S4S(b1-4)GlcNAc
# Summary of the method: as §1
# Gal6S(b1-3)GlcNAc6S = biological target: Gal6S(b1-3)GlcNAc6S
# Summary of the method: as §1
# Gal6S(b1-4)Glc6S = biological target: Gal6S(b1-4)Glc6S
# Summary of the method: as §1
# Gal6S(b1-4)GlcNAc = biological target: Gal6S(b1-4)GlcNAc
# Summary of the method: as §1
# Gal6S(b1-4)GlcNAc6S = biological target: Gal6S(b1-4)GlcNAc6S
# Summary of the method: as §1
# [23] = biological target: GlcNAc(a1-4)Gal(b1-4)GalNAc
# Summary of the method: as §1
# [24] = biological target: GlcNAc(b1-2)[GlcNAc(b1-4)]Man(a1-3)[GlcNAc(b1-4)][GlcNAc(b1-2)[GlcNAc(b1-6)]Man(a1-6)]Man(b1-4)GlcNAc(b1-4)[Fuc(a1-6)]GlcNAc
# Summary of the method: as §1
# [25] = biological target: GlcNAc(b1-3)Gal(b1-4)GlcNAc(b1-2)Man(a1-3)[GlcNAc(b1-3)Gal(b1-4)GlcNAc(b1-2)Man(a1-6)]Man(b1-4)GlcNAc(b1-4)GlcNAc
# Summary of the method: as §1
# [26] = biological target: GlcNAc(b1-3)Gal(b1-4)GlcNAc(b1-3)Gal(b1-4)GlcNAc(b1-2)[GlcNAc(b1-3)Gal(b1-4)GlcNAc(b1-3)Gal(b1-4)GlcNAc(b1-6)]Man(a1-6)[GlcNAc(b1-3)Gal(b1-4)GlcNAc(b1-3)Gal(b1-4)GlcNAc(b1-2)Man(a1-3)]Man(b1-4)GlcNAc(b1-4)[Fuc(a1-6)]GlcNAc
# Summary of the method: as §1
# [27] = biological target: Man(a1-2)Man(a1-2)Man(a1-6)[Man(a1-3)]Man
# Summary of the method: as §1
# [28] = biological target: Man(a1-2)Man(a1-3)[Man(a1-2)Man(a1-6)]Man(a1-6)[Man(a1-2)Man(a1-2)Man(a1-3)]Man
# Summary of the method: as §1
# [29] = biological target: Man(a1-2)Man(a1-3)[Man(a1-6)]Man(a1-6)[Man(a1-2)Man(a1-3)]Man(b1-4)GlcNAc(b1-4)GlcNAc
# Summary of the method: as §1
# [30] = biological target: Man(a1-2)Man(a1-6)[Man(a1-3)]Man(a1-6)[Man(a1-2)Man(a1-2)Man(a1-3)]Man(b1-4)GlcNAc(b1-4)GlcNAc
# Summary of the method: as §1
# Neu5Ac(a2-3)Gal = biological target: Neu5Ac(a2-3)Gal
# Summary of the method: as §1
# [31] = biological target: Neu5Ac(a2-3)Gal(b1-3)GlcNAc(b1-3)GalNAc
# Summary of the method: as §1
# [32] = biological target: Neu5Ac(a2-3)Gal(b1-3)[Fuc(a1-4)]GlcNAc(b1-3)Gal(b1-4)[Fuc(a1-3)]GlcNAc
# Summary of the method: as §1
# [33] = biological target: Neu5Ac(a2-3)Gal(b1-4)GlcNAc(b1-2)[Neu5Ac(a2-3)Gal(b1-4)GlcNAc(b1-6)]Man(a1-6)[Neu5Ac(a2-3)Gal(b1-4)GlcNAc(b1-2)Man(a1-3)][GlcNAc(b1-4)]Man(b1-4)GlcNAc(b1-4)GlcNAc
# Summary of the method: as §1
# [34] = biological target: Neu5Ac(a2-3)Gal(b1-4)[Fuc(a1-3)]GlcNAc(b1-3)GalNAc
# Summary of the method: as §1
# [35] = biological target: Neu5Ac(a2-8)Neu5Ac(a2-3)Gal(b1-3)GalNAc(b1-4)[Neu5Ac(a2-3)]Gal(b1-4)Glc
# Summary of the method: as §1
# [36] = biological target: Neu5Ac(b2-6)Gal(b1-4)GlcNAc
# Summary of the method: as §1
# [37] = biological target: Neu5Gc(a2-8)Neu5Ac(a2-3)Gal(b1-4)GlcNAc
# Summary of the method: as §1
# [38] = biological target: Neu5Gc(a2-8)Neu5Gc(a2-6)Gal(b1-4)GlcNAc
# Summary of the method: as §1
binder,measurement,setting,value
Cohesin-hLangerin (Homo sapiens) (protein) LDDLDAVRIKVDTVNAKPGDTVRIPVRFSGIPSKGIANCDFVYSYDPNVLEIIEIEPGDIIVDPNPDKSFDTAVYPDRKIIVFLFAEDSGTGAYAITKDGVFATIVAKVKEGAPNGLSVIKFVEVGGFANNDLVEQKTQFFDGGANVGDTTEPATPTTPVTTPTTTDDLDAASYPRFMGTISDVKTNVQLLKGRVDNISTLDSEIKKNSDGMEAAGVQIQMVNESLGYVRSQFLKLKTSVEKANAQIQILTRSWEEVSTLNAQIPELKSDLEKASALNTKIRALQGSLENMSKLLKRQNDILQVVSQGWKYFKGNFYYFSLIPKTWYSAEQFCVSRNSHLTSVTSESEQEFLYKTAGGLIYWIGLTKAGMEGDWSWVDDTPFNKVQSARFWIPGEPNNAGNNEHCGNIKAPSLQAWNDAPCDKTFLFICKRPYVPSEPHHHHHH,glycan array binding signal (z-score),[1],0.805
same,glycan array binding signal (z-score),Fuc(a1-2)Gal6S(b1-4)Glc,-0.399
same,glycan array binding signal (z-score),[2],3.97
same,glycan array binding signal (z-score),[3],-0.238
same,glycan array binding signal (z-score),[4],3.4
same,glycan array binding signal (z-score),[5],1.3
same,glycan array binding signal (z-score),[6],-0.388
same,glycan array binding signal (z-score),[7],-0.301
same,glycan array binding signal (z-score),[8],-0.411
same,glycan array binding signal (z-score),[9],2.27
same,glycan array binding signal (z-score),[10],-0.026
same,glycan array binding signal (z-score),[11],-0.424
same,glycan array binding signal (z-score),[12],-0.311
same,glycan array binding signal (z-score),[13],0.003
same,glycan array binding signal (z-score),[14],4.37
same,glycan array binding signal (z-score),[15],4.81
same,glycan array binding signal (z-score),[16],5.37
same,glycan array binding signal (z-score),Gal(b1-4)Glc,-0.309
same,glycan array binding signal (z-score),[17],-0.352
same,glycan array binding signal (z-score),[18],-0.449
same,glycan array binding signal (z-score),[19],-0.419
same,glycan array binding signal (z-score),[20],3.41
same,glycan array binding signal (z-score),[21],0.332
same,glycan array binding signal (z-score),[22],-0.438
same,glycan array binding signal (z-score),Gal3S4S(b1-4)GlcNAc,-0.417
same,glycan array binding signal (z-score),Gal6S(b1-3)GlcNAc6S,5.12
same,glycan array binding signal (z-score),Gal6S(b1-4)Glc6S,4
same,glycan array binding signal (z-score),Gal6S(b1-4)GlcNAc,3.76
same,glycan array binding signal (z-score),Gal6S(b1-4)GlcNAc6S,4.85
same,glycan array binding signal (z-score),[23],-0.401
same,glycan array binding signal (z-score),[24],-0.2
same,glycan array binding signal (z-score),[25],-0.336
same,glycan array binding signal (z-score),[26],4.94
same,glycan array binding signal (z-score),[27],5.38
same,glycan array binding signal (z-score),[28],6.69
same,glycan array binding signal (z-score),[29],-0.429
same,glycan array binding signal (z-score),[30],6.34
same,glycan array binding signal (z-score),Neu5Ac(a2-3)Gal,-0.391
same,glycan array binding signal (z-score),[31],-0.31
same,glycan array binding signal (z-score),[32],3.62
same,glycan array binding signal (z-score),[33],-0.447
same,glycan array binding signal (z-score),[34],0.356
same,glycan array binding signal (z-score),[35],-0.417
same,glycan array binding signal (z-score),[36],-0.412
same,glycan array binding signal (z-score),[37],-0.431
same,glycan array binding signal (z-score),[38],-0.412

# Source: the supplement of paper PMC8728848
